Assay [1] in a line: compounds binding Alexa647 anti-His antibody – biochemical, small-molecule microarray, 635 nm fluorescence, artefact control for SMM control protein annotation, primary screen (AID 1128).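 Note: score merges feature fluorescence with signal-to-noise for each printed compound spot.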 The following applies: higher = more signal.
The test system of assay [2] is Human papillomavirus type 1a E7 protein (residues 1-88). As to the kind of experiment: HPV1a E7 small-molecule binders, primary screen, biochemical, small-molecule microarray, residues 1-88, 635 nm (AID 1129). Particulars: small-molecule microarray binding, fluorescence 635 nm; higher = more signal.
Assay [3] deals with Focal adhesion kinase 1 (Homo sapiens) (UniProt Q05397). As to the kind of experiment: PTK2 protein binding on printed compound slides – biochemical, small-molecule microarray, 635/667 nm fluorescence, BSA, DTT, primary screen (AID 1130).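 Note: composite of spot emission at 667 nm and signal to noise over triplicate slides.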 Particulars: 635 nm fluorescence, higher = more signal.
For assay [4], the system named is Fibrinogen (Alexa647-labelled). Kind of assay: Alexa647-fibrinogen binding to printed small molecules – biochemical, small-molecule microarray, 635/667 nm fluorescence, artefact control for SMM control-protein annotation, profiling panel (AID 1131).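 Note: z-score merges 667 nm fluorescence with per-spot signal-to-noise over triplicate slides.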 The following applies: fibrinogen-A647 binding fluorescence, higher = more signal.
Assay [5] deals with Follistatin (Homo sapiens) (UniProt P19883). Kind of assay: FST protein binding to printed compounds – biochemical, small-molecule microarray, 635/667 nm fluorescence, primary screen (AID 1132). Particulars: 635 nm fluorescence, higher = more signal.
The target of assay [6] is Fibroblast growth factor 2 (Homo sapiens) (UniProt P09038). Kind of assay: basic fibroblast growth factor binding to printed compounds – biochemical, small-molecule microarray, 635/667 nm fluorescence, primary screen (AID 1133). The following applies: FGF2, fluorescence 635/667, higher = more signal.
Assay [7] can be described thus: JC-1 mitochondrial potential readout, lung cancer cells – cell-based, A549, JC-1 fluorescence, basal, 24 h, 100 nL, profiling panel (AID 1138).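 Note: A549 lung adenocarcinoma cells under basal conditions with no added stimulus; test concentration not given here.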 The following applies: higher = more signal.
For another assay, the system named is Lefty1. As to the kind of experiment: Lefty1 protein binding to printed compounds – biochemical, small-molecule microarray, 635/667 nm fluorescence, primary screen (AID 1139). Particulars: fluorescence 635/667, higher = more signal.
Assay [8] relates to wheat germ agglutinin (Triticum aestivum), Alexa647-labelled. As to the kind of experiment: Alexa647-WGA lectin binding to printed small molecules – biochemical, small-molecule microarray, 635/667 nm fluorescence, artefact control for SMM control-protein annotation, profiling panel (AID 1140).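 Note: score merges 667 nm feature emission with signal to noise over triplicate slides.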 Particulars: WGA-A647 binding, 635 nm fluorescence, higher = more signal.
Assay [9] deals with Luciferin 4-monooxygenase (Photinus pyralis) (UniProt P08659). As to the kind of experiment: inhibition of purified Photinus pyralis luciferase – biochemical, luminescence, purified enzyme, 2006 set, primary screen (AID 1141).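 Note: cell-free assay with purified firefly luciferase at 100 ng per well in PBS; test concentration not given here.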 The following applies: purified firefly luciferase, SteadyGlo luminescence, 30 min; higher = more signal, called active from +8 up or from −8 down.
In assay [10] the test system is Wnt5a (protein binding on small-molecule microarray). As to the kind of experiment: small molecules binding Wnt5a protein – biophysical, small-molecule microarray, 635/667 nm fluorescence, primary screen (AID 1142).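 Note: fluorescence read at 667 nm with signal to noise per printed feature.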 Particulars: 635 nm fluorescence, higher = more signal.
The nature of assay [11]: ATP-based viability of Huh7 replicon cells – cell-based, CellTiter-Glo luminescence, basal, 48 h, cytotoxicity control for HCV replication inhibitor project, primary screen (AID 1143).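 Note: Huh7 hepatoma cells carrying a hepatitis C replication reporter with no stimulus; test concentration not given here.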 The following applies: higher = more signal, called active from +8 up or from −8 down.
Assay [12] can be described thus: Pseudomonas biofilm growth suppression – PAO1 strain, BacTiter-Glo luminescence, LB-PBS, primary screen (AID 1144). Particulars: P. aeruginosa PAO1 biofilm, 12 h, higher = more signal.
Assay [13] in a line: basal CRE-LacZ reporter activity in PC12 – cell-based, unstimulated, primary screen (AID 1145). Particulars: no forskolin, luminescence, 4.5 h, higher = more signal, called active from +8 up or from −8 down.
The nature of assay [14]: forskolin-driven CRE-LacZ activity in PC12 – cell-based, CRE-LacZ reporter, forskolin-stimulated, primary screen (AID 1146).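 Note: PC12 cells with 6xCRE LacZ reporter stimulated by forskolin 10 µM; beta-galactosidase reporter signal reflecting CREB driven transcription.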 Particulars: luminescence, 4.5 h, higher = more signal, called active from +8 up or from −8 down.
For assay [15], the target named is Streptavidin (Streptomyces avidinii) (UniProt P22629). As to the kind of experiment: compounds binding control protein streptavidin – biophysical, small-molecule microarray, 635/667 nm fluorescence, artefact control for SMM compound annotation, primary screen (AID 1147).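 Note: signal reflects streptavidin binding to arrayed compounds as a control protein.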 The following applies: higher = more signal.
Assay [16] in a line: probe aInhba binding on compound microarray – biochemical, small-molecule microarray, 635/667 nm fluorescence, primary screen (AID 1148).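 Note: score merges 667nm spot fluorescence with signal-to-noise for antibody binding to printed compounds.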 Particulars: higher = more signal.
The target in assay [17] is Torsin-1A (Homo sapiens) (UniProt O14656). Kind of assay: TOR1A wild-type binding on microarray – cell lysate, small-molecule microarray, lysate, 635/667 nm, primary screen (AID 1149). Particulars: COS7 hTOR1A-WT lysate, 635 nm fluorescence, higher = more signal.
Assay [18] has the same target. Kind of assay: torsin A mutant lysate binding on microarrays – cell lysate, small-molecule microarray, COS7 lysate, 635/667 nm fluorescence, primary screen (AID 1150).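 Note: score pools 667 nm emission and signal to noise measuring lysate protein binding.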 Particulars: COS7 hTOR1A mutant lysate, 635 nm fluorescence, higher = more signal.
Assay [19] has as its system Sonic hedgehog protein (Shh). As to the kind of experiment: Sonic hedgehog microarray binding compounds – biochemical, small-molecule microarray, 635/667 nm fluorescence, primary screen (AID 1151).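 Note: Shh protein binding to compounds spotted on small-molecule microarray slides; score combines spot fluorescence intensity with signal-to-noise across triplicate slides.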 The following applies: 635 nm fluorescence, higher = more signal.

Calls of active or inactive are those of the source. Unless noted, the rule behind the calls is not given here.

Chain of Fibroblast growth factor 2 (Homo sapiens) (P09038 whole entry, looked up): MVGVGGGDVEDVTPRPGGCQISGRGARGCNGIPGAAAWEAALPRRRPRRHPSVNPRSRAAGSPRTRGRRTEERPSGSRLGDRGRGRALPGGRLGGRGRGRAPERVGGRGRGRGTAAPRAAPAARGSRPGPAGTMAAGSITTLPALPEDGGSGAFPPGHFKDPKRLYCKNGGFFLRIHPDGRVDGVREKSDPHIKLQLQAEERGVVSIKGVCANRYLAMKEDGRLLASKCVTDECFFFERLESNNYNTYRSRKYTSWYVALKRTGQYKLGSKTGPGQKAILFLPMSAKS
Chain of Follistatin (Homo sapiens) (P19883 whole entry, looked up): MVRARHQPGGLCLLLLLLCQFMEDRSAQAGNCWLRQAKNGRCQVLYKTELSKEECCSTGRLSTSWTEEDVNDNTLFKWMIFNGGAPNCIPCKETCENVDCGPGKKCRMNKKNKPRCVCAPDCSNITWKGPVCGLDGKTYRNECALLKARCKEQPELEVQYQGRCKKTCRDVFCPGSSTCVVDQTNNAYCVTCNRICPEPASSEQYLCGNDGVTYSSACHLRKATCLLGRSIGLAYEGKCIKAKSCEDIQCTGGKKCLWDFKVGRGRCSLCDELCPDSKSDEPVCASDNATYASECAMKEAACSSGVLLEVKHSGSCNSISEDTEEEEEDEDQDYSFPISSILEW
Chain of Focal adhesion kinase 1 (Homo sapiens) (Q05397 whole entry, looked up): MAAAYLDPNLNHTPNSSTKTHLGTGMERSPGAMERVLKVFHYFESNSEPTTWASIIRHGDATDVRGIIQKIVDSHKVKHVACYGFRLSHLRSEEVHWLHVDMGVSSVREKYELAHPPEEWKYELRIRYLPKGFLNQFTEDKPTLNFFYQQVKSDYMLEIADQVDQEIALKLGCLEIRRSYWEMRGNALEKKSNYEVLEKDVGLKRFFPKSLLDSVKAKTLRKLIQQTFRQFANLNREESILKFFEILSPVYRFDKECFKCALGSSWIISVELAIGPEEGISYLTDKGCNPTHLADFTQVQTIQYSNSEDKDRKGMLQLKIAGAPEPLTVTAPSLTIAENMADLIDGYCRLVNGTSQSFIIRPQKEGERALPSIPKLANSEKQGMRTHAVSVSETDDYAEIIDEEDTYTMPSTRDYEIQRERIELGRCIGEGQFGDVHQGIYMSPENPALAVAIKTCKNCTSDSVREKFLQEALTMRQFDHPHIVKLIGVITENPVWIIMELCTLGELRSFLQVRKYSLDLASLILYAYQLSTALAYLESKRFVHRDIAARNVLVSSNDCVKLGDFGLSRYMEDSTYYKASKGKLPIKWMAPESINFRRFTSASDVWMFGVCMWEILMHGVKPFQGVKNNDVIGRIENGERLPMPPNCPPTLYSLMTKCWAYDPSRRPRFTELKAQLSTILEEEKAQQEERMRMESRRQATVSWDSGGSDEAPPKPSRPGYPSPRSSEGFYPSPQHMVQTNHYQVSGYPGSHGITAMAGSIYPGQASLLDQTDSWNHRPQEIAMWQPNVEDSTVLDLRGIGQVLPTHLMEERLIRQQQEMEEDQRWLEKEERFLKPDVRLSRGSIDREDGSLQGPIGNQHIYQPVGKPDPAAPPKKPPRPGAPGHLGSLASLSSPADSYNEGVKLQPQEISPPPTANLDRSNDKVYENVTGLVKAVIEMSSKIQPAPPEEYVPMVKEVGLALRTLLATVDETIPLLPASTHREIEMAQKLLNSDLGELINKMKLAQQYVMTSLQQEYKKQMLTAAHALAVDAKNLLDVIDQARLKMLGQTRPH
Chain of Torsin-1A (Homo sapiens) (O14656 whole entry, looked up): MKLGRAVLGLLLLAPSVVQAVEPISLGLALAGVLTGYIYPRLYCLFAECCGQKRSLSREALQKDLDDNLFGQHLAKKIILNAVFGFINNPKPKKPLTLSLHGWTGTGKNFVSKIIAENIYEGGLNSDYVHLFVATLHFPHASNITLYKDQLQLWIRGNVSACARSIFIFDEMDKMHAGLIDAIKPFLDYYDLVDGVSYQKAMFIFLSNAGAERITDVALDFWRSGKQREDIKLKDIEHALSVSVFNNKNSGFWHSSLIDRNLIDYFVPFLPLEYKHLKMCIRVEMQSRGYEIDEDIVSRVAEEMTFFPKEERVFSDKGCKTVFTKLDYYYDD
Chain of Luciferin 4-monooxygenase (Photinus pyralis) (P08659 whole entry, looked up): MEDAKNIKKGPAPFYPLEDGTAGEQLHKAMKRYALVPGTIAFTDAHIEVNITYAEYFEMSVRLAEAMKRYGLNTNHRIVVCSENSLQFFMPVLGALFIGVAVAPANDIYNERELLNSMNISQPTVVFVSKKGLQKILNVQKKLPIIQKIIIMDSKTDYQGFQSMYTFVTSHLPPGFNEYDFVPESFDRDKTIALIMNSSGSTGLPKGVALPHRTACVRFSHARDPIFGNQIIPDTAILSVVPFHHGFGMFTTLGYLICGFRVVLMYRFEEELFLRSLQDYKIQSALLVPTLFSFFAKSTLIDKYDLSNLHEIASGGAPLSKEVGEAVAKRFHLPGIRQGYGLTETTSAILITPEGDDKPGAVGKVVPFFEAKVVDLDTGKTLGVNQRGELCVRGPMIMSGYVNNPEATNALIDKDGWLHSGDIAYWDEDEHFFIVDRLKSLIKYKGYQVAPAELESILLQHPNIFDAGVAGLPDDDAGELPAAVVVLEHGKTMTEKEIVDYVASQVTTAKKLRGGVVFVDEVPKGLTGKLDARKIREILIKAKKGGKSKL
Chain of Streptavidin (Streptomyces avidinii) (P22629 whole entry, looked up): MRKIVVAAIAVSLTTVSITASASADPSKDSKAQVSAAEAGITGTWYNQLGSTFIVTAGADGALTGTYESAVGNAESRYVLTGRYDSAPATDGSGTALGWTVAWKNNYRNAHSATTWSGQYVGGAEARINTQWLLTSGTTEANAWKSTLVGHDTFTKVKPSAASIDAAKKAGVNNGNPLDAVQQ

As to `COCC(=C=CC[C@H](O)c1ccc(OCCO)cc1)C[C@H](O)COCc1ccccc1`, the composite z-score in assay [1] turned out to be 1.35; in assay [2], 0.887; in assay [3] it was 0.453; in assay [4] it was 0.31; in [5], 1.21; in [6], 0.372. The composite z-score is 0.722 in the assay with Lefty1; 0.624 in [8]; 0.122 in [10]; 0.249 in assay [15]; -0.0736 in assay [16]; 0.908 in the assay with Torsin-1A (Homo sapiens) [17]. The composite z-score with Torsin-1A (Homo sapiens) [18] was 0.719; in [19], 1.55. In addition, the z-score was 0.743 in assay [7]; -0.627 (inactive) in [9]; -1.66 (inactive) in assay [11]; -0.54 (inactive) in assay [12]; 0.611 (inactive) in [13]; -0.724 (inactive) in assay [14].
On to `C=CCOC(=O)[C@H]1[C@@H]2C(=O)O[C@@H](c3ccccc3)[C@@H](c3ccccc3)N2[C@@H](c2ccc(OCCOC(=O)[C@H]3C[C@H]4C(=O)N[C@@H](Cc5ccccc5)C(=O)N4[C@H]3c3cccc(OCCO)c3)cc2)[C@]12C(=O)Nc1ccc(I)cc12`, for which the composite z-score in [1] is 2.34; in assay [2], 1.16; in assay [3], 0.41; in [4], 0.948; in [5] it was 1.2; in assay [6] it was 1.71. For the same compound, the composite z-score was 1.35 in the assay with Lefty1; 0.324 in assay [8]; 0.971 in [10]; 0.309 in assay [15]; -0.0112 in [16]; 0.703 with Torsin-1A (Homo sapiens) [17]. Besides, the composite z-score with Torsin-1A (Homo sapiens) [18] worked out at 0.815; in assay [19], 2.16. In addition, the z-score was -1.41 in [7]; -0.65 (inactive) in assay [9]; -0.441 (inactive) in [11]; -0.283 (inactive) in assay [12]; 0.688 (inactive) in assay [13]; 0.144 (inactive) in [14].
`COCCCNC(=O)[C@]1(Cc2ccccc2CN=[N+]=[N-])N=C(c2ccc(OCCCO)cc2)O[C@@H]1c1ccccc1`: the composite z-score in assay [1] is 2.83; in [2] it was 1.19; in assay [3] it was 0.306; in assay [4], 0.985; in assay [5] it was 0.547; in assay [6], -0.0864. In addition, the composite z-score is 0.0167 with Lefty1; 0.643 in assay [8]; 0.419 in [10]; 0.723 in assay [15]; -0.0736 in assay [16]; 0.214 with Torsin-1A (Homo sapiens) [17]. In addition, the composite z-score with Torsin-1A (Homo sapiens) [18] is 0.311; in [19], -1.07. Besides, the z-score was 1.06 in [7]; 0.505 (inactive) in [9]; -4.93 (inactive) in assay [11]; -0.436 (inactive) in assay [12]; -0.0667 (inactive) in assay [13]; -0.577 (inactive) in [14].
Regarding `C=CCC(OC(C)=O)[C@@H]1[C@@H](N(Cc2ccc(-c3ccccc3)cc2)C(=O)c2cccc3ccccc23)c2cc(OCCCO)ccc2N1C(=O)Cc1ccc2ccccc2c1` (stereo not given in full), the composite z-score in [1] is 0.23; in [2], -0.0083; in assay [3], -0.0525; in assay [4] it was -0.545; in assay [5] it was 0.295; in assay [6] it was -0.327. Also, the composite z-score is 0.191 in the assay with Lefty1; 0.605 in assay [8]; -0.195 in assay [10]; -0.0695 in [15]; -0.17 in assay [16]; 0.0517 with Torsin-1A (Homo sapiens) [17]. For the same compound, the composite z-score with Torsin-1A (Homo sapiens) [18] amounted to 0.12; in assay [19], 0.39. Further, the z-score in assay [7] is 0.31; in assay [9], -0.105 (inactive); in assay [11] it was -1.31 (inactive); in assay [12] it was 0.457 (inactive); in assay [13], 0.423 (inactive); in assay [14], -0.481 (inactive).
Consider `C=CC[C@@]12N=C(c3ccc(OCCCO)cc3)O[C@@H]1c1ccccc1N(CCS(=O)(=O)c1ccccc1)C2=O`, for which the composite z-score was 0.954 in assay [1]; 1.22 in assay [2]; 0.87 in [3]; 0.944 in [4]; 1.3 in [5]; 1.55 in [6]. Moreover, the composite z-score in the assay with Lefty1 was 0.51; in [8] it was 0.961; in assay [10], 0.518; in [15], 1.41; in assay [16], 0.136; with Torsin-1A (Homo sapiens) [17], 0.558. Also, the composite z-score is 0.264 with Torsin-1A (Homo sapiens) [18] and 1.62 in assay [19]. For the same compound, the z-score is 0.699 in [7]; -12.1 (active) in assay [9]; -3.23 (inactive) in assay [11]; -0.196 (inactive) in [12]; -0.744 (inactive) in assay [13]; -2.22 (inactive) in assay [14].

The values above are taken from PubChem BioAssay.
